The results in this text go back to PubChem BioAssay (NCI).

This assay can be described thus: NCI Yeast Anticancer Drug Screen. Data for the rad18 strain (AID 177). The settings on record: S. cerevisiae rad18 mutant growth inhibition, hits give high values. On the procedure: Growth inhibition of yeast strains with defined genetic alterations is measured as a screen for potential anti-cancer activity. Selected strains with alterations in DNA damage repair or cell cycle control were exposed to compounds and growth inhibition was measured relative to vehicle treated controls. The strain used in this assay is rad18

SMILES strings stand for the structures. The panel holds about 79,000 compounds, 15% with a hit somewhere; the sample as a whole holds those more often. Values without a mark were called inactive. The source made the active and inactive calls. Cut-off read from the data, not from the text of the source: active = growth inhibition above about 70%; inactive = the rest.

In the case of `CC(=O)O/C(=C1\C[C@H]2[C@@H]3CC=C4C[C@@H](OC(C)=O)CC[C@]4(C)[C@H]3CC[C@]2(C)C1=O)C(F)(F)F`, the growth inhibition was -4% (at 1.2 µM); -3% (at 3.7 µM); 3% (at 11.0 µM); -3% (at 33.0 µM); -6% (at 100.0 µM).
With `O=C1NC(=S)NC(=O)C1=Cc1ccc([N+](=O)[O-])o1`, the growth inhibition (at 1.2 µM) was 21%; the growth inhibition (at 3.7 µM) was 16%; the growth inhibition (at 11.0 µM) is 57%; the growth inhibition (at 33.0 µM) is 83% (active); the growth inhibition (at 100.0 µM) is 92% (active).
The matching figures for `CCOC(=O)C1([Se]c2ccccc2)CCCC1=O` (stereo not given): 9%, 21%, 30%, 65% and 91% (active).
In the same order, the values of `CC1CCCN(CCc2ccccc2)CC1` (stereo not given) are 3%, 7%, 15%, 12% and 16%.
In the same order, the values of `CNCC(O)c1ccc(O)c(O)c1.[Pt].c1ccc([PH+](c2ccccc2)c2ccccc2)cc1.c1ccc([PH+](c2ccccc2)c2ccccc2)cc1` are 0%, 2%, 19%, 80% (active) and 96% (active).
With `C[N+](CCCl)(CCCl)Cc1cccc2cccc([N+](=O)[O-])c12`, the growth inhibition was 11% (at 1.2 µM); 56% (at 3.7 µM); 91% (active) (at 11.0 µM); 95% (active) (at 33.0 µM); 96% (active) (at 100.0 µM).
Regarding `Nc1ccccc1C(=O)OCCc1ccccc1`, the growth inhibition runs as follows: (at 1.2 µM) -58%; (at 3.7 µM) -22%; (at 11.0 µM) -29%; (at 33.0 µM) -24%; (at 100.0 µM) 87% (active).
Take `O=C(/C=C(\c1ccccc1)N1CC1)c1ccccc1`: the growth inhibition runs as follows: (at 1.2 µM) -1%; (at 3.7 µM) 4%; (at 11.0 µM) 13%; (at 33.0 µM) 16%; (at 100.0 µM) 96% (active).
